Bioassay records from PubChem BioAssay.
Shown are actives, neighbours in structure and some others; about 2.9% of the full set was active somewhere.
ATXN2 expr inh = inhibitors of ATXN2 expression; HEK-293 ATXN2-luciferase reporter, luminescence, 24 h; Potency, µM (titrated, usually from 57 µM), without a hit: at the top dose activity change, negative = inhibition, hits mostly inhibitors; 360,000 compounds, 0.72% hits; AID 1745845; further: on the % scale 0 is the no-effect control and ±100 the full control effect; nearly all actives have a fitted effect of over 55% in size
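ATXN2-luciferase reporter cells (luciferase flanked by upstream and downstream ATXN2 gene portions) were treated 24 h at 37 °C with compounds at up to 57 uM. SteadyGlo luminescence gave expression; GF-AFC fluorescence gave viability.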
S2 tox = cell viability loss in ATXN counter-screen. S2 cells (HEK-293 line with an ATXN2-luciferase reporter) viability, CellTiter-Fluor protease fluorescence, 24 h. Potency, µM (top dose mostly 56.7 µM), hits mostly cytotoxic. 400,000 compounds, 0.49% hits. AID 651635; further: nearly all actives have a fitted effect of over 40% in size
Nrf2 inh = inhibitors of Nrf2 signaling; A549 ARE-Fluc reporter, luciferase luminescence, 18-24 h; Potency, µM (series often up to 46 µM), without a hit: top-dose activity change, negative = inhibition, most hits filed as inhibitors; 360,000 compounds, 2.1% hits; AID 504444; further: on the % scale 0 is the no-effect control and ±100 the full control effect; nearly all actives have a fitted effect of over 60% in size
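A549 ARE_Fluc cells, 5000/well, 5% FBS OPTI-MEM; compounds in dose-response, 18-24 h at 37 °C/5% CO2; CellTiter-Fluor viability read (Ex 405/Em 525), then BugLite luciferase luminescence = Nrf2 activity.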
Nrf2 ARE act = activators of Nrf2 (ARE) signaling; AREc32 ARE-luciferase reporter (MCF7-derived line), luminescence, 24 h; Potency, µM (top dose mostly 46.1 µM), for inactives: top-dose activation, actives largely listed as activators; 410,000 compounds, 0.31% hits; AID 624171; further: % of control where 0% means no effect; nearly all actives have a fitted effect of over 65% in size
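AREc32_Fluc, 1000 cells/well, OPTI-MEM + 5% FBS, o/n 37 deg C 5% CO2; 23 nL cpd by pin tool, 24 hr; Steady-Glo 30 min RT, luminescence.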
A549 viability = counter-screen for Nrf2 inhibitors: cytotoxicity in A549 cells. A549 ARE-Fluc cells, CellTiter-Fluor viability, 18-24 h. Potency, µM (top dose mostly 46 µM), without a hit: at the highest dose activity change, negative = cytotoxicity, actives largely listed as inhibitors. 390,000 compounds, 0.16% hits. AID 504648; further: on the % scale 0 is the no-effect control and ±100 the full control effect
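A549 ARE-Fluc cells in 5% FBS OPTI-MEM, 5000 cells/well, rested 2 h then exposed to compounds in concentration-response for 18-24 h at 37 °C. Viability by CellTiter-Fluor fluorescence (Ex 405/Em 525) after 30 min; luciferase luminescence (BugLite, 15 min, RT) read afterwards.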
Active calls of the source: *; i = inactive; ? = inconclusive; . = no result shown; [ ] = another dose, or the depositor's remark. The call rests on the fitted dose curve; in most records, active means well fitted curve in the direction sought with a large enough effect; inconclusive means small, poorly fitted or top-dose-only effect, or another doubt; inactive means no such curve, though single readings can be large; an effect the other way counts as inactive or inconclusive. Potency means the concentration at half of the fitted maximal effect.

SMILES	ATXN2 expr inh	S2 tox	Nrf2 inh	Nrf2 ARE act	A549 viability
CC(C)C[C@@H](CN1CCCC1CN1C(=S)NC[C@@H]1Cc1ccc(O)cc1)N1C[C@H](Cc2ccc(O)cc2)N(CCc2ccccc2)C1=S (stereo partly specified)	?	28µM*	?	-3%	?
N/C(=N/OC(=O)c1ccccc1Cl)c1nonc1N	40%	i	?	13µM*	-8%
c1ccc(CCCNCCCn2cnc3c(OCc4ccccc4)ncnc32)cc1	?	25µM*	17%	0%	1%
CN1CCN(CCOc2ccc(Cc3ccccc3)cc2)CC1	-14%	i	2%	0%[9.22 µM]	-11%
Clc1ccc(-c2nnc(CSc3nnc(-c4cccs4)n3Cc3ccccc3)o2)cc1	.	?	21µM*	7%	-11%
Cc1cc(N/N=C/c2ccc(F)cc2)nc(-n2nc(C)cc2C)n1	0%	i	?	0%	0%
C=CCSc1nc2c(c(C3CC=CCC3)c1C#N)CCC2 (stereo unspecified)	-6%	i	9%	-1%	2%
Cc1ccc(NC(=S)NCc2ccc3c(c2)OCO3)cc1	-5%	i	-24%	4%	2%
CC(Oc1ccc(-c2ccccc2)cc1)C(=O)N/N=C/c1cccnc1 (stereo unspecified)	2%	i	-16%	0%	0%
CCOc1ccc(NC(=O)Cn2c(=O)cc(C)c3c(C)nn(C)c32)cc1	4%	i	13µM*	1%	0%
Oc1cccc2ccc(/C=C/c3ccccc3Br)nc12	0%	i	6%	10µM*	2%
CCc1nnc(SCC(=O)Nc2ccccc2)n1CC1CCCO1 (stereo unspecified)	-4%	i	5%	0%	1%
CCCCCCOC(=O)C[N+](C)(C)CCOC1CC2CCC1(C)C2(C)C (stereo unspecified)	-6%	i	-14%	1%	1%
O=C(CCCN1C(=O)/C(=C/c2ccccc2Cl)SC1=S)Nc1ccccn1	17µM*	i	21µM*	1%	-23%
O=C(Nc1ccc(S(=O)(=O)N2CCOCC2)cc1)c1ccc(Cl)cc1	-11%	i	?	2%	8%
CCC(=O)/C=C1/Sc2ccc(OC)cc2N1CCO	-12%	i	0%	0%	-4%
Cc1cccc(N2CCN(S(=O)(=O)c3ccc4[nH]c(=O)ccc4c3)CC2)c1C	-25%	?	18µM*	1%	-25%
CC(C)CCNC(=S)Nc1ccc([N+](=O)[O-])cc1	?	?	?	5%	?
Cc1cc2nc3ccc(=[N+](C)C)cc-3sc2cc1N	7.1µM*	13µM*	?	-2%	-20%
Cc1nc(Nc2ccccc2)c2oc3ccc(Cl)cc3c2n1	7%	i	8%	5%	1%
COc1ccc(C(OCC(O)CNCCc2ccc(S(N)(=O)=O)cc2)c2ccc(OC)cc2)cc1 (stereo unspecified)	-15%	i	13%	3%	2%
O=c1c(Br)c(Br)cnn1-c1ccccc1	5.3µM*	.	-18%	?	?
